Screening data: PubChem, National Center for Advancing Translational Sciences (NCATS)
Sampled rows, rich in hits. Any-hit rate of the full collection: about 3%.
12-LOX inh: Primary qHTS assay for inhibitors of human arachidonate 12S-lipoxygenase (ALOX12): Round 2; Polyunsaturated fatty acid lipoxygenase ALOX12 (Homo sapiens), P18054; purified 12hLO, xylenol orange hydroperoxide absorbance; Potency, µM (series often up to 108 µM), usual class: inhibitors; 1.1% of 580,000 active; AID 1671190, 2021
Target sequence (P18054 whole entry, looked up): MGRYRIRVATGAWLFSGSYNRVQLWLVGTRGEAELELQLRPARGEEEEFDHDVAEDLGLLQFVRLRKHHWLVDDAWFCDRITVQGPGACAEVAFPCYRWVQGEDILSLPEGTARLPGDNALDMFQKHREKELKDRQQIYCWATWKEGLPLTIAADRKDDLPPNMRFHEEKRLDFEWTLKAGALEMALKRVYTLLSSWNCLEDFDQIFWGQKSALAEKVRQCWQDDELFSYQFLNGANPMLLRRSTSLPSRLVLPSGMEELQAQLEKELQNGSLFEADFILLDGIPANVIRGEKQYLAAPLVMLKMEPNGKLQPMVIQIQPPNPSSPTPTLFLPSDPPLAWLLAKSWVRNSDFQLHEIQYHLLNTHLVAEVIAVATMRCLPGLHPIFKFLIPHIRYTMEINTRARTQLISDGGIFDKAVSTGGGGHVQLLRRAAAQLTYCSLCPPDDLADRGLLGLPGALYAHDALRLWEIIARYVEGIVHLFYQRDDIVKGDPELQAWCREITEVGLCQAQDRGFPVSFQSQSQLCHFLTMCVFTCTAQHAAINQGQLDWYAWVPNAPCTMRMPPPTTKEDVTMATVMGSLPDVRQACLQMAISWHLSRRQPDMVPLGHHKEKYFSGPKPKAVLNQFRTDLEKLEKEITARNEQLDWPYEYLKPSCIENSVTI
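Purified human 12hLO at 150 nM in 25 mM Hepes, 0.01% Triton X-100, pH 7.0, preincubated 15 min at room temperature with compound. Reaction started with 40 uM arachidonic acid, 30 min at room temperature. Hydroperoxide measured by Fe-xylenol orange, 573/405 nm absorbance ratio.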
VDR inh: Inhibitors of the vitamin D receptor (VDR): qHTS; Vitamin D3 receptor (Homo sapiens), P11473; VDR-SRC2-3 peptide fluorescence polarization, 2 h; Potency, µM, actives largely listed as inhibitors; 0.93% of 400,000 active; AID 504847, 2011
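Inhibition of the VDR/SRC2-3 peptide interaction is quantified by fluorescence polarization. Compounds (23 nl, pintool) incubate with the reagents for 2 hours at ambient room temperature.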
PLK1 PBD inh: qHTS for Inhibitors of PLK1-PDB (polo-like kinase 1 - polo-box domain): Primary Screen. Potency, µM, actives largely listed as inhibitors. Serine/threonine-protein kinase PLK1 (Homo sapiens), P53350. Plk1 PBD binding of FITC phosphopeptide, fluorescence polarization. 2.8% of 360,000 active; also: series mostly up to about 57 µM; nearly all actives have a fitted effect of over 65% in size
KAT2A inh: qHTS Assay for Inhibitors of GCN5L2; Potency, µM (titrated, usually from 58.9 µM), actives largely listed as inhibitors; Histone acetyltransferase KAT2A (Homo sapiens), Q92830; 0.21% of 390,000 active; GCN5L2 HAT assay, ThioGlo1 CoA-SH fluorescence
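GCN5L2 (20nM final) in 50mM HEPES, 0.1mM EDTA pH 7.5, 0.01% Tween-20 was preincubated 15 min at room temperature with compound, then given ThioGlo1 (50uM), H3(1-25) peptide (75uM) and acetyl-CoA (70uM); CoA-thiol fluorescence (Ex340/Em540) was read at 0 and 20 min.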
VDR inh confirm: qHTS for Inhibitors of the vitamin D receptor (VDR): Hit Validation in Primary Screen | shares compounds with VDR inh | VDR-coactivator inhibition assay, qHTS confirmation | Potency, µM, usual class: inhibitors | 89% of 840 active | AID 602199, 2012
VDR FP fluor: qHTS for Inhibitors of the vitamin D receptor (VDR): Hit Validation using a Fluorescein Assay; shares compounds with VDR inh; VDR-coactivator binding, fluorescein fluorescence polarization; Potency, µM (doses to about 57.1 µM), most hits filed as inhibitors; 48% of 840 active
VDR bla reporter: qHTS for Inhibitors of the vitamin D receptor (VDR): Hit Validation using a Beta-Lactamase Assay; shares compounds with VDR inh; Potency, µM (titrated, usually from 46.1 µM), most hits filed as inhibitors; 23% of 840 active; VDR beta-lactamase reporter cells, FRET ratio; cells co-treated with VDR agonist LG190178; AID 602202, 2012
VDR viability: qHTS for Inhibitors of the vitamin D receptor (VDR): Hit Validation using a Cytotoxicity Assay | 18% of 840 active | Potency, µM (doses to about 48.3 µM), usual class: cytotoxic | cytotoxicity counter-screen, cell viability, qHTS | shares compounds with VDR inh; also: nearly all actives have a fitted effect of over 75% in size
Each line names hits and unclear results; the compound was inactive in the other large screens (follow-up assays come after a bar, where shown). Calls follow the shape of the dose curve; as a rule, active = well fitted curve in the direction sought with a large enough effect; inconclusive = small, poorly fitted or top-dose-only effect, or another doubt; inactive = no such curve, though single readings can be large; an effect the other way counts as inactive or inconclusive.

CCCOc1ccc(/C=C2/C(=O)ON=C2C)cc1Cl	12-LOX inh 5.62µM, VDR inh 17.8µM, PLK1 PBD inh 1.06µM | VDR inh confirm 7.52 | VDR FP fluor inconclusive | VDR bla reporter inactive | VDR viability inactive
COC(=O)c1ccc(/C=N/OCc2cc(C(C)=O)ccc2OC)cc1	none (no result: VDR inh, PLK1 PBD inh, KAT2A inh)
Cc1ccc(C(=O)Oc2oc(-c3ccco3)nc2C=Nc2ccc(Cl)cc2)cc1	12-LOX inh inconclusive, VDR inh 50µM, PLK1 PBD inh 4.7µM | VDR inh confirm 11 | VDR FP fluor inconclusive | VDR bla reporter inactive | VDR viability inactive
O=C(c1ccccc1)c1coc2c1C(=O)c1ccccc1C2=O	none
Cc1ccc2c(Cn3nnc(-c4ccccc4C)n3)cc(=O)oc2c1	none (no result: VDR inh, PLK1 PBD inh, KAT2A inh)
CN(C)c1ccc(C=Nc2ccc(Br)cc2)cc1	none (no result: VDR inh, PLK1 PBD inh, KAT2A inh)
CCn1nc(C)cc1-c1nnc(Sc2ncc([N+](=O)[O-])s2)n1C	12-LOX inh inconclusive, VDR inh 7.9µM, PLK1 PBD inh inconclusive | VDR inh confirm 4.7 | VDR FP fluor 3.5µM | VDR bla reporter 3.7µM | VDR viability inconclusive
c1cn2cc(-c3ccc4c(c3)OCO4)nc2s1	12-LOX inh inconclusive, VDR inh 20µM, PLK1 PBD inh 24µM | VDR inh confirm inconclusive | VDR FP fluor inconclusive | VDR bla reporter inactive | VDR viability inactive
COc1ccccc1C(c1nnnn1CCc1ccccc1)N1CCN(c2ccccc2)CC1 (stereo not given)	none
Clc1ccc(Cl)c(-c2nn3c(COc4ccccc4)nnc3s2)c1	12-LOX inh inconclusive, VDR inh inconclusive, PLK1 PBD inh 5.32µM | VDR inh confirm 11.2 | VDR FP fluor 7.08µM | VDR bla reporter inactive | VDR viability inactive
COc1cccc(/C=C2\C(=O)N(c3cccc(C)c3)C(=O)c3ccccc32)c1	VDR inh inconclusive, PLK1 PBD inh 2.7µM | VDR inh confirm 7.9 | VDR FP fluor 3.2µM | VDR bla reporter inactive | VDR viability inactive
CCOC(=O)C1=C(CN(CC)Cc2ccccc2)NC(=O)NC1c1ccc(OC)cc1 (stereo not given)	12-LOX inh inconclusive (no result: PLK1 PBD inh)
O=S(=O)(/N=C(\Sc1ccc(Cl)cc1)c1ccccc1)c1ccccc1	12-LOX inh inconclusive, VDR inh inconclusive, PLK1 PBD inh 2.67µM | VDR inh confirm 7.08 | VDR FP fluor 22.4µM | VDR bla reporter inactive | VDR viability inactive
O=C(O)c1cccc(Nc2cc(Cl)c3nonc3c2[N+](=O)[O-])c1	12-LOX inh inconclusive, VDR inh 13µM, PLK1 PBD inh 12µM | VDR inh confirm 8.4 | VDR FP fluor 20µM | VDR bla reporter inactive | VDR viability inactive
Cc1ccc(N2CC(C(=O)Nc3nnc(SCC(=O)NCC4CCCO4)s3)CC2=O)cc1C (stereo not given)	none
CCOc1ccc(/C=C/C(=O)Nc2sc3c(c2C(=O)OC)C(C(=O)OC)CC3)cc1 (stereo not given)	VDR inh 22µM, KAT2A inh inconclusive (no result: PLK1 PBD inh) | VDR inh confirm inconclusive | VDR FP fluor 3.5µM | VDR bla reporter 13µM | VDR viability inconclusive
Fc1cccc(CNc2ncnc3ccc(-c4ccoc4)cc23)c1	none (no result: 12-LOX inh, VDR inh, PLK1 PBD inh)
O=C(Nc1cc(Br)ccc1O)C1CC(c2ccccc2Cl)=NO1 (stereo not given)	12-LOX inh inconclusive, KAT2A inh inconclusive
COC(=O)c1ccccc1NC(=O)c1nc(S(=O)(=O)Cc2ccccc2)ncc1Cl	VDR inh inconclusive, PLK1 PBD inh inconclusive | VDR inh confirm 3.2 | VDR FP fluor 3.2µM | VDR bla reporter 9.2µM | VDR viability 21µM
Cc1nc2nc(NCc3ccccc3)[nH]n2c(=O)c1CCC(=O)Nc1ccc2ccccc2c1	none (no result: VDR inh, PLK1 PBD inh, KAT2A inh)
CCCc1ccc(C(NC(=O)c2nn(C)c(=O)c3ccccc23)c2cccs2)cc1 (stereo not given)	none (no result: VDR inh, PLK1 PBD inh, KAT2A inh)
COc1ccc(C(=O)c2coc3c2C(=O)C(=O)c2ccccc2-3)cc1	12-LOX inh inconclusive, VDR inh inconclusive, PLK1 PBD inh inconclusive | VDR inh confirm 6.3 | VDR FP fluor 3.2µM | VDR bla reporter inconclusive | VDR viability inactive
CCc1ccc(CNC(C)(C)CO)cc1	none (no result: VDR inh, PLK1 PBD inh, KAT2A inh)
CC(=O)N1CCN(c2ccc([N+](=O)[O-])cc2)CC1	none
CCOc1ccc(Cl)cc1/C=C1/C(=O)ON=C1C	12-LOX inh inconclusive, VDR inh inconclusive, PLK1 PBD inh inconclusive | VDR inh confirm 8.91 | VDR FP fluor 3.55µM | VDR bla reporter inactive | VDR viability inactive
O=C(NCc1ccc2c(c1)OCO2)c1nc(S(=O)(=O)Cc2ccccc2)ncc1Cl	VDR inh 22µM, PLK1 PBD inh inconclusive | VDR inh confirm 9.5 | VDR FP fluor inconclusive | VDR bla reporter 18µM | VDR viability inconclusive
Clc1ccccc1CNCCN1CCCC1	none (no result: VDR inh, PLK1 PBD inh, KAT2A inh)
O=[N+]([O-])/C=C/c1cn(Cc2ccc(F)cc2)c2ccccc12	12-LOX inh 3.5µM, VDR inh 20µM, PLK1 PBD inh inconclusive | VDR inh confirm 6.7 | VDR FP fluor inconclusive | VDR bla reporter 21µM | VDR viability inconclusive
O=C1NN(c2ccccc2)C(=O)/C1=C\c1cccc(OC(=O)c2cccs2)c1	12-LOX inh inconclusive, VDR inh 50µM, PLK1 PBD inh 1.5µM | VDR inh confirm 8.4 | VDR FP fluor inconclusive | VDR bla reporter inconclusive | VDR viability inconclusive
CSc1nc(-c2cccs2)c(C#N)c(=O)[nH]1	12-LOX inh inconclusive
O=C(Oc1oc(-c2ccco2)nc1C=Nc1ccccc1)c1ccoc1	VDR inh 50µM, PLK1 PBD inh 4.7µM | VDR inh confirm inconclusive | VDR FP fluor inconclusive | VDR bla reporter inconclusive | VDR viability inconclusive
CN1C(=O)CCCCC1C(=O)NCCc1c[nH]c2ccccc12 (stereo not given)	none (no result: VDR inh, PLK1 PBD inh, KAT2A inh)
N#CC(C#N)=C1C=CC=CN1/C(=C\c1ccco1)C(=O)c1ccc(-c2ccccc2)cc1	12-LOX inh inconclusive, VDR inh inconclusive
CCc1nnc(NC(=O)c2nc(S(=O)(=O)Cc3ccccc3)ncc2Cl)s1	VDR inh 22µM | VDR inh confirm 7.5 | VDR FP fluor 8.9µM | VDR bla reporter 13µM | VDR viability 18µM
